± gives the standard deviation.

In this assay the test system is MILI (PIWIL2) piRISC loaded with piRNA #1 (26 nt). The assay is described as follows: pre-steady-state target cleavage rate (min^-1); guide: piRNA #1 5'p-UGAGGUAGUAGGUUGUAUAGUAUCCA; MIWI and MILI are mouse PIWI proteins and EfPiwi is from a freshwater sponge; tags in brackets are library labels; higher = faster piRNA-guided slicing of the target. As to conditions: auxiliary factor: 500 nM mouse GTSF1. The procedure, abridged: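 Sequencing of uncleaved targets, normalised to depth and to weakly complementary targets, was the readout of this Cleave-'n-Seq assay. A transcribed, DNA-blocked target RNA library (0.1 nM) was mixed with 1 nM active affinity-purified piRISC carrying one synthetic guide, with or without 500 nM GTSF1 partner protein, in HEPES–potassium acetate buffer at 33 °C for 0–8 or 0–960 min. Three trials were pooled, k3 was capped at 0.0001 min^-1, and a burst-and-steady-state fit gave the pre-steady-state cleavage rate.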
Regarding GGAGACCUUACUAUACAACCUACUAGCUGA, the “pre-steady-state target cleavage rate” value came to 0.00949 ± 0.0037.

As to GGAGACCUAACUAUACAACCUAACUACCUCA, the “pre-steady-state target cleavage rate” value is 0.00748 ± 0.0037.

In the case of GGAGACCUAUGAUAUGUUGCUACAACCUGA, the “pre-steady-state target cleavage rate” value was less than 0.0001.

As for GGAGACCUAUCUAUACUACCUACUACCUGA, the “pre-steady-state target cleavage rate” value was 0.0569 ± 0.013.

As for GGAGACCUAUGAUAUGUACCUAGUUCCUCA, the “pre-steady-state target cleavage rate” value was less than 0.0001.

As for GGAGACCUAUCUAUACAUGCUACUACCUCA, the “pre-steady-state target cleavage rate” value worked out at 0.0973 ± 0.012.

For the sequence GGAGACCUAUGUAUACAAGCUACUUCCUCA, the “pre-steady-state target cleavage rate” value worked out at 0.101 ± 0.013.

Regarding GGAGACCUUACUAAAGAACCUACUACCUCA, the “pre-steady-state target cleavage rate” value was found to be 0.105 ± 0.011.

Turning to GGAGACGAUACUAUAAACCUACUACCUCA, the “pre-steady-state target cleavage rate” value is 0.0257 ± 0.0077.

In the case of GGAGACCUAUCUAUACAAGCAACUACCUCA, the “pre-steady-state target cleavage rate” value stood at 0.00953 ± 0.0029.

Consider GGAGACCUAUCUAUACAACCUCCUACCUCA, for which the “pre-steady-state target cleavage rate” value was 0.0185 ± 0.0046.

On to GGAGACCUAUGAUUACAACCUACUACCACA, for which the “pre-steady-state target cleavage rate” value was 0.00372 ± 0.0023.

For the sequence GGAGACCUAUGAUAACAACCUACCACCUCA, the “pre-steady-state target cleavage rate” value was 0.00342 ± 0.0032.

Take GGAGACCUAUGUAUACAACGUAGUACCUCA: the “pre-steady-state target cleavage rate” value was determined as 0.0032 ± 0.0023.

GGAGACCUAUGAUAACAACCUACUUGGUCA: the “pre-steady-state target cleavage rate” value was less than 0.0001.

For the sequence GGAGACCAUACUAAACAACCUAGUACCUCA, the “pre-steady-state target cleavage rate” value was 0.0362 ± 0.0083.

As for GGAGACCUAUGAUUACUACCUACAACCUCA, the “pre-steady-state target cleavage rate” value turned out to be 0.00398 ± 0.0024.

For GGAGACCUAUCUAUACAUCCUACUACGUCA, the “pre-steady-state target cleavage rate” value came out at 0.0773 ± 0.017.

In the case of GGAGACCUAUGAUUACAAGCUACUACCUCA, the “pre-steady-state target cleavage rate” value was determined as 0.0262 ± 0.0067.

Consider GGAGUGGAUACUUUACAACCUACUACCACA, for which the “pre-steady-state target cleavage rate” value is 0.0946 ± 0.011.

Regarding GGAGACCUAACUAUUCAACCUACUACGUCA, the “pre-steady-state target cleavage rate” value amounted to 0.0338 ± 0.011.

GGAGACCUAUGAUAUGUGCCUACUACCUCA: the “pre-steady-state target cleavage rate” value was less than 0.0001.

Consider GGAGACCUAUGAUAUGUACCUACUUGCUCA, for which the “pre-steady-state target cleavage rate” value is less than 0.0001.

As to GGAGACCUAACUUAUACAACCUACUACCUCA, the “pre-steady-state target cleavage rate” value turned out to be 0.0771 ± 0.019.

For GGAGACCUAUCUAUACAACCUACUACGACA, the “pre-steady-state target cleavage rate” value amounted to 0.0627 ± 0.01.

Turning to GGAGACGAAACUAUAGAACCUACUACCUCA, the “pre-steady-state target cleavage rate” value was 0.146 ± 0.014.

Take GGAGACCUAACUAACAACCUACUACCUCA: the “pre-steady-state target cleavage rate” value came to 0.0182 ± 0.0067.

As to GGAGAGGAUACUAUACUACCUACUACGUCA, the “pre-steady-state target cleavage rate” value was determined as 0.0806 ± 0.01.

Turning to GGAGACCUAUGAUAUGAAGGAACUACCUCA, the “pre-steady-state target cleavage rate” value is less than 0.0001.

In the case of GGAGACCUAUCUAUACAACCUACUUCCACA, the “pre-steady-state target cleavage rate” value stood at 0.0447 ± 0.011.

For GGAGACCUAUCUAUACAACCUACUGACCUCA, the “pre-steady-state target cleavage rate” value turned out to be 0.066 ± 0.012.

With GGAGACCUAACUAUACAACCUACCUACCUCA, the “pre-steady-state target cleavage rate” value came out at 0.0837 ± 0.018.

GGAGACCUUUCUAUACAACCUACUAGCUCA: the “pre-steady-state target cleavage rate” value turned out to be 0.0622 ± 0.013.

For GGAGACCAUACUUUUCAACCUACUACCUCA, the “pre-steady-state target cleavage rate” value was found to be 0.153 ± 0.015.

Regarding GGAGAGGAUACUAUACAACCUACCUACCUCA, the “pre-steady-state target cleavage rate” value is 0.142 ± 0.013.

For GGAGACCUAUCUAUACAACCGACUACCUCA, the “pre-steady-state target cleavage rate” value was 0.0049 ± 0.003.

For GGAGACCAUACUAUUGAACCUACUACCUCA, the “pre-steady-state target cleavage rate” value turned out to be 0.153 ± 0.013.

GGAGACCUAACUAUUCAACCUACUACCUGA: the “pre-steady-state target cleavage rate” value came out at 0.0858 ± 0.03.

GGAGACCUUACUAUACAACCUACUUCCACA: the “pre-steady-state target cleavage rate” value worked out at 0.0518 ± 0.013.

Turning to GGAGACCUAUCUAUACAACCUACUAUCCUCA, the “pre-steady-state target cleavage rate” value came out at 0.193 ± 0.023.

The values are drawn from the supplement of paper PMC10338343.
